# Sampled rows, rich in hits. Any-hit rate of the full collection: about 6.6%.
# HepG2 viability – HepG2 cytotoxicity, counter-screen for TGF-b inhibitors. HepG2 CAGA-GFP viability, ATP luminescence, 18 h. Potency, µM (titrated, usually from 46.1 µM), for inactives: at the top dose activity change, negative = cytotoxicity, most hits filed as cytotoxic. hit rate 0.76% among 410,000
#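 HepG2 CAGA-GFP cells (1000/well, DMEM with 1% FBS) received compound, then TGF-beta at 500 pg/mL final, and were incubated 18 hours at 37 degrees C. Viability was read by CellTiter-Glo luminescence. Media-only wells were set as complete cell-killing and DMSO as no toxicity.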
# KB-3-1 cytotox – kills parental KB-3-1 adenocarcinoma cells | KB-3-1 viability, CellTiter-Glo ATP luminescence, 72 h | Potency, µM (top dose mostly 46.1 µM), actives largely listed as cytotoxic | hit rate 1.4% among 400,000; also: % is scaled to controls: 0 for no effect and ±100 for the full control effect; nearly all actives have a fitted effect of over 60% in size
#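 Multi-concentration cytotoxicity screen in KB-3-1 cells grown in DMEM lacking phenol red with 10% FBS. After 72 h at 37 °C with compound, ATP-dependent luminescence was recorded.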
# KB-V1 cytotox – kills drug-selected multidrug resistant KB-V1 cells; AID 1347076; KB-V1 MDR cells viability, CellTiter-Glo, 72 h; Potency, µM (titrated, usually from 46.1 µM), actives largely listed as cytotoxic; hit rate 3.4% among 400,000; also: % is scaled to controls: 0 for no effect and ±100 for the full control effect; nearly all actives have a fitted effect of over 60% in size
#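 Cells of the MDR subline KB-V1 are plated, dosed with compound at multiple concentrations, and incubated 72 h at 37 degrees C; CellTiter-Glo is then added and luminescence read after 10 min.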
# TGFb inhibitor – inhibitors of TGF-b signaling; AID 588855; HepG2 CAGA-GFP TGF-b/SMAD3 reporter, GFP fluorescence, 18 h; TGF-beta stimulated, 500 pg/mL final; Potency, µM (doses to about 46.1 µM), for inactives: at the highest dose activity, negative = inhibition, hits mostly inhibitors; hit rate 1.2% among 410,000; also: % is scaled to controls: 0 for no effect and ±100 for the full control effect; nearly all actives have a fitted effect of over 65% in size
#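 Read-out: total well GFP (ex488/em500-530) summed from mean per-cell fluorescence. Cells: HEPG2 CAGA-GFP, 1% FBS DMEM, 18 h at 37 degrees C with 500 pg/mL final TGF-beta. Unstimulated wells served as the full-inhibition control; stimulated DMSO wells = 0%.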
# HT1080-NT tox – kills 2HG-producing HT-1080-NT fibrosarcoma cells; HT-1080-NT fibrosarcoma viability, CellTiter-Glo ATP luminescence, 48 h; Potency, µM (doses to about 46.1 µM), inactives show top-dose activity, negative = less viability, usual class: cytotoxic; hit rate 1.6% among 360,000;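 also: NT is the 2HG producing partner of a matched IDH1 knockdown line; 0% = DMSO-treated cells and -100% = media-only wells without cells; nearly all actives have a fitted effect of over 55% in size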
#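 HT-1080-NT fibrosarcoma cells (2HG-overproducing), 750 cells/well in RPMI with 5% FBS, dosed after 2 h and incubated 48 h at 37C. CellTiter-Glo luminescence normalized to DMSO and no-cell wells; concentration-response curves fitted and classed.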
# HT1080 IDH1KD tx – toxicity to HT-1080 IDH1 knockdown cells (counter line) | HT-1080 IDH1 knockdown viability, ATP luminescence, 48 h | Potency, µM (series often up to 46.1 µM), for inactives: top-dose activity, negative = toxicity, usual class: cytotoxic | AID 686971 | hit rate 2% among 360,000;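 also: 0% = DMSO wells and -100% = cell-free medium wells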
#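 Cytotoxicity counter-line: IDH1KD HT-1080, 48 h, CellTiter-Glo. Curves classed by r2, magnitude and activity.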
# * = called active by the depositor; i = inactive; ? = inconclusive; nt = no result given. Calls follow the shape of the dose curve; as a rule, active = well fitted curve in the direction sought with a large enough effect; inconclusive = small, poorly fitted or top-dose-only effect, or another doubt; inactive = no such curve, though single readings can be large; an effect the other way counts as inactive or inconclusive. Potency is read from the fitted curve at half-maximal effect.
SMILES,HepG2 viability,KB-3-1 cytotox,KB-V1 cytotox,TGFb inhibitor,HT1080-NT tox,HT1080 IDH1KD tx
CCCC(=O)N1CCN(c2ccc(NC(=O)c3ccc([N+](=O)[O-])o3)cc2)CC1,-90%,i,?,?,13µM*,6.5µM*
CS(=O)(=O)c1ccc(C(=O)OCC(=O)NCC2CCCO2)cc1[N+](=O)[O-] (stereo not given),-52%,i,i,?,nt,nt
CCc1ccc(-c2cn3nc(C)c(C)nc3n2)cc1,-7%,i,18µM*,-13%,-1%,2%
Cn1cc(C(=O)NCCc2ccc(Cl)cc2)c(=O)c2cc(S(=O)(=O)N3CCOCC3)ccc21,3%,i,i,14%,nt,nt
COc1cc2c(cc1OC)C(C)N(C(=O)Nc1ccc(F)cc1)CC2 (stereo not given),0%,13µM*,12µM*,5%,?,?
CCC1=Nc2cc(C(=O)NCCCOC)ccc2Sc2ccccc21,10%,0.82µM*,0.23µM*,0%,0.65µM*,1µM*
CCN(CC)S(=O)(=O)c1ccc(C)c(NC(=S)Nc2cccc(S(=O)(=O)N3CCCCCC3)c2)c1,3%,?,?,?,-1%,?
CC1(C(=O)Nc2ccc3c(c2)OCCO3)CN(S(C)(=O)=O)CC(=O)N1C1CCCCCC1 (stereo not given),nt,i,i,nt,-4%,-4%
CC(C)c1ccc(NC(=O)Cn2cc(S(=O)(=O)Cc3ccccc3Cl)c3ccccc32)cc1,-43%,i,?,?,nt,nt
O=C(Nc1ccc2c(c1)CCCN2C(=O)c1cccs1)c1cccc(C(F)(F)F)c1,-10%,?,?,-7%,nt,nt
CCNC(=O)NC(=O)C(C)OC(=O)c1oc2ccccc2c1CSC1CCCCC1 (stereo not given),10%,i,13µM*,8%,3%,3%
Cc1sc2ncnc(N3CCN(S(=O)(=O)c4ccc(Br)cc4)CC3)c2c1C,14%,?,?,4%,-4%,10%
COc1cccc2c1C(=O)c1c(O)c3c(c(O)c1C2=O)C[C@@](O)(C(=O)CO)C[C@@H]3O[C@H]1C[C@H](N)[C@@H](O)[C@H](C)O1,-32%,?,nt,3.2µM*,0.26µM*,0.52µM*
Cc1ccccc1NC(=O)Cn1nnc(C(=O)NCc2cccs2)c1N,12%,3.3µM*,i,5%,nt,nt
Cc1cccc(N2CCN(C(=O)CCS(=O)(=O)c3ccc4c(c3)CC(=O)N4C)CC2C)c1 (stereo not given),-1%,i,i,-12%,nt,nt
CCOC(=O)C1=C(NC(=S)NC(=O)c2ccccc2)c2ccccc2CC1(C)CC (stereo not given),-16%,16µM*,?,0%,-8%,?
COc1ccc(C(=O)COC(=O)C(CC(C)C)N2C(=O)c3ccccc3C2=O)cc1 (stereo not given),-15%,i,8.2µM*,-2%,2%,1%
Cc1ccc(-c2c3c(=O)n(C)c(=O)n(C)c3c3c(C)nc4ccccc4n23)cc1,-9%,i,i,-8%,nt,nt
CCOC(=O)c1nnn(-c2nonc2N)c1CN1CCc2ccccc2C1,-24%,i,?,-8%,-7%,3%
CCn1c(=O)cc(SCC(=O)N2CCN(c3ccccn3)CC2)c2ccccc21,-10%,i,?,-1%,-1%,-4%
Cc1cccc(NC(=O)c2nc[nH]c2C(=O)N[C@@H](CC(C)C)C(=O)OC(C)(C)C)c1,-66%,12µM*,?,?,?,?
Cc1cc(C(=O)Nn2c(-c3ccc(Br)cc3)nc3ccccc3c2=O)ccc1[N+](=O)[O-],-31%,?,i,13µM*,33µM*,?
COc1ccc(C(=O)NC2CCCc3ccccc32)cc1[N+](=O)[O-] (stereo not given),2%,?,5.8µM*,-13%,?,15µM*
Cc1cccc(C)c1NC(=O)CSc1nc(-c2cccs2)cc(C(F)(F)F)n1,22%,i,?,5%,nt,nt
Cc1cccc(CSc2ccc3nnc(-c4cccnc4)n3n2)c1,25%,i,i,5%,5%,23%
SMILES,HepG2 viability,KB-3-1 cytotox,KB-V1 cytotox,TGFb inhibitor,HT1080-NT tox,HT1080 IDH1KD tx
Cc1cc(C)nc(Sc2nc(Nc3ccccc3)nc(Sc3nc(C)cc(C)n3)n2)n1,16%,21µM*,?,6%,-12%,-26%
CCN(Cc1ccccc1)c1ccc(/C=N/N=C(N)N)cc1,-81%,?,?,?,18µM*,?
CCOc1ccc(CCNC(=O)c2nn(C)c3c2CSc2ccccc2-3)cc1,-20%,nt,nt,?,nt,nt
COc1cc(CCC(=O)Nc2ccc(Br)c(C(F)(F)F)c2)cc(OC)c1OC,-47%,i,?,16µM*,-8%,?
Cc1cc(C)cc(NC(=O)[C@H](Cc2c[nH]c3ccccc23)NC(=O)[C@@H]2Cc3ccccc3CN2)c1,-69%,i,?,?,?,?
Cc1ccc(N2CCn3c2nc2c3c(=O)n(CCc3ccccc3)c(=O)n2C)cc1C,0%,nt,nt,0%,nt,nt
CC(=O)c1ccccc1S(=O)(=O)N1CCN(c2nc(-c3cccs3)nc3ccccc23)CC1,nt,nt,nt,nt,1%,0%
Cc1ccc2c(c1)CCCN2C(=O)c1c(C)noc1C,-2%,i,i,3%,-3%,5%
COc1cc(NC(=O)C(CCSC)NS(=O)(=O)c2ccc3c(c2)oc(=O)n3C)cc(OC)c1 (stereo not given),-10%,i,i,0%,nt,nt
CSc1ccccc1NC(=O)CN(Cc1ccccc1)S(C)(=O)=O,5%,i,21µM*,6%,5%,0%
CC(=O)Nc1ccc(NC(=O)CSc2cn(CC(=O)N(C(C)C)C(C)C)c3ccccc23)cc1,-2%,nt,nt,0%,nt,nt
Cc1cccc(C)c1NC(=O)CSc1ncc2c(n1)-c1ccc(Cl)cc1N(Cc1ccccc1)S2(=O)=O,5%,nt,nt,11%,nt,nt
CS(=O)(=O)c1ccc(C(=O)OCC(=O)NC(=O)NC2CCCCC2)cc1[N+](=O)[O-],6.3µM*,?,i,4.5µM*,nt,nt
OC1CCCN(c2c3c(nc4cc(-c5cccc(Cl)c5)nn24)CCC3)C1 (stereo not given),-34%,i,16µM*,?,?,-18%
COc1ccc(CCN2CCC(CNC(=O)c3cnn(-c4cccc(Cl)c4)c3C3CCN(C(=O)OC(C)(C)C)CC3)CC2)cc1,-104%,nt,nt,-41%,nt,nt
C/C(=N\N=C1\NC(=O)C(Cc2ccccc2)S1)c1ccccc1 (stereo not given),-13%,i,i,?,-1%,-11%

# Compound activity: PubChem, National Center for Advancing Translational Sciences (NCATS)
